# Where “and” joins values, the source holds several entries; their conditions need not be identical. Equal values may be shown once. A number with no mark means an inactive call. Results filed as inconclusive are left out. Where a call stands in place of a potency, no number is given. Calls of active or inactive are those of the source. Unless noted, calls follow the shape of the dose curve; as a rule, active = well fitted curve in the direction sought with a large enough effect in the repeat runs; inconclusive = weak or mixed curves; inactive = no such curve, though single readings can be large; an effect the other way counts as inactive or inconclusive.
# Columns and labels:
# [1] = qHTS assay for small molecules that induce genotoxicity in human embryonic kidney cells expressing luciferase-tagged ATAD5 (AID 651632); also: nearly all actives have a fitted effect of over 15% in size
# Method in brief: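 HEK293T cells carrying a luciferase reporter tagged to ATAD5 were exposed to compound or DMSO vehicle for 16 hr at 37C, 5% CO2. Amplite was added, and after 30 min at room temperature luciferase activity was read as a marker of ATAD5 induction.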
# [2] = qHTS assay for small molecule agonists of the p53 signaling pathway - cell viability (AID 651633; calls by dose curve;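 also: p53RE-bla HCT reporter cells with a stable beta-lactamase p53 reporter; series mostly up to about 83 µM; nearly all actives have a fitted effect of over 30% in size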)
# Method in brief: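 Viability counter-read: CellTiter-Glo luminescence (30 min, room temperature) in the same p53RE-bla plates. These plates had been exposed to compounds for 16 h at 37 C.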
# [3] = qHTS assay for small molecules that induce genotoxicity in human embryonic kidney cells expressing luciferase-tagged ATAD5 - cell viability (AID 651634; calls by dose curve; also: nearly all actives have a fitted effect of over 25% in size)
# Method in brief: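 HEK293T cells expressing luciferase-tagged ATAD5 were exposed to compound or DMSO for 15.5 hr at 37C, 5% CO2. Viability was then read as live-cell protease activity by CellTiter-Fluor fluorescence after 30 min at 37C.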
# [4] = qHTS assay for small molecule disruptors of the mitochondrial membrane potential - cell viability (AID 720634; calls by dose curve; also: nearly all actives have a fitted effect of over 20% in size; also: potency is read from the fitted curve at half-maximal effect;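 as to activity change, negative = cytotoxicity: human HepG2 liver cancer cells; series mostly up to about 83 µM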)
# Method in brief: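 HepG2 cells seeded overnight at 37 C, then exposed to compound or DMSO for 1 hr at 37 C, 5% CO2. m-MPI dye added, then CellTiter-Glo for 30 min at room temperature; viability read as ATP luminescence.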
# [5] = qHTS assay to test for compound auto fluorescence at 590 nm (red) in HepG2 cells (AID 720674)
# Method in brief: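 1 hr compound incubation on HepG2 cells, 37 C, 5% CO2; plate read ex 540 nm / em 590 nm; intensities reported as Rose Bengal sodium equivalents.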
# [6] = qHTS assay to test for compound auto fluorescence at 535 nm (green) in HepG2 cells (AID 720675)
# [7] = qHTS assay to test for compound auto fluorescence at 460 nm (blue) in HEK293 cells (AID 720678)
# Method in brief: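 HEK293 cells (2,000/well, medium with 10% dialyzed FBS) attached 4-5 hr, then exposed to compound overnight at 37C, 5% CO2. Blue fluorescence read at 405/460 nm, with triamterene as reference fluorophore.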
# [8] = qHTS assay to test for compound auto fluorescence at 535 nm (green) in HEK293 cells (AID 720680)
# [9] = qHTS assay to test for compound auto fluorescence at 460 nm (blue) in HEK293 cell free culture (AID 720681)
# Method in brief: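 Blue fluorescence (Ex 405/Em 460 nm, triamterene-equivalent) was read immediately after pin transfer of compound or DMSO into medium (DMEM, 10% FBS) without cells.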
# [10] = qHTS assay to test for compound auto fluorescence at 535 nm (green) in HEK293 cell free culture (AID 720682)
# Method in brief: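 Fluorescein serves as the green reference fluorophore; each compound's intrinsic emission at 535 nm (excitation 485 nm) is reported as an equivalent amount of that dye, measured in serum-containing DMEM without cells.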
# [11] = qHTS assay to test for compound auto fluorescence at 590 nm (red) in HEK293 cell free culture (AID 720683)
# Method in brief: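 Red-channel autofluorescence of compounds in culture medium (DMEM, 10% FBS), no cells, measured at 540/590 nm. Rose Bengal sodium is the reference fluorophore for equivalence.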
# [12] = qHTS assay to test for compound auto fluorescence at 590 nm (red) in HepG2 cell free culture (AID 720684)
# Method in brief: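 Plate contents were MEM with 10% FBS plus test compound or DMSO, no cells. Fluorescence was recorded with 540 nm excitation and 590 nm emission.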
# [13] = qHTS assay to test for compound auto fluorescence at 460 nm (blue) in HepG2 cell free culture (AID 720685)
# Method in brief: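 Compound (23 nL) or DMSO pinned into cell-free MEM with 10% FBS; blue fluorescence read at 405/460 nm excitation/emission, expressed as auto-fluorescence equivalency to triamterene.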
# [14] = qHTS assay to test for compound auto fluorescence at 535 nm (green) in HepG2 cell free culture (AID 720686)
# [15] = qHTS assay to test for compound auto fluorescence at 460 nm (blue) in HepG2 cells (AID 720687)
# Method in brief: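 Blue-channel autofluorescence (Ex/Em 405/460 nm, triamterene-equivalent) was measured after 1 hr compound exposure at 37 C, 5% CO2. Cells were HepG2, plated overnight at 37 C in MEM plus 10% FBS.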
# [16] = target: Glucocorticoid receptor (Homo sapiens) (UniProt P04150); test: qHTS assay to identify small molecule agonists of the glucocorticoid receptor (GR) signaling pathway (AID 720691; active = well fitted activation curve with a large enough effect in the signal ratio in the repeat runs, not every such curve was filed as active; the % refers to the signal ratio)
# Glucocorticoid receptor (Homo sapiens), sequence (P04150 whole entry, looked up): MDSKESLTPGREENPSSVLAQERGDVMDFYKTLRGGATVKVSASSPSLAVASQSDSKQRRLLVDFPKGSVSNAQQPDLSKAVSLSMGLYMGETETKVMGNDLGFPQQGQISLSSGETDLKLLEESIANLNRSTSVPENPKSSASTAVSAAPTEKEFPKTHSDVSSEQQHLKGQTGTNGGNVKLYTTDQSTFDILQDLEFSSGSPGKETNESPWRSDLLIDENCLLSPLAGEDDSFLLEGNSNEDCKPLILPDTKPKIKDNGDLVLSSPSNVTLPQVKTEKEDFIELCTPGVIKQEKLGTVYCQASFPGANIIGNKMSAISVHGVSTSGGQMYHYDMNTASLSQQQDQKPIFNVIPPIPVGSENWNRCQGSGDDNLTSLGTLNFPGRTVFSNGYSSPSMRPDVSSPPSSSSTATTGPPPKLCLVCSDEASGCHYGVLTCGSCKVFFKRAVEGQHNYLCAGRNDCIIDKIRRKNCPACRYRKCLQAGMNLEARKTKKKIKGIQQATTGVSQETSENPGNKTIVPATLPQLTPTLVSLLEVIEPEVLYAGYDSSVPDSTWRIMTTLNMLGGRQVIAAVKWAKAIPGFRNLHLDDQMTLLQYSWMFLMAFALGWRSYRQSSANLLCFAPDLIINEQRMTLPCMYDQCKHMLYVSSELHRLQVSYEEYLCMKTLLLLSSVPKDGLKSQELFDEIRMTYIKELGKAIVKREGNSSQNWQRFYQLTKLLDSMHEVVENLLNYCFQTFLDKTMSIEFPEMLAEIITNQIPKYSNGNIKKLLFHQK
# Method in brief: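 GR-bla HeLa cells (beta-lactamase reporter under glucocorticoid response element) were plated 4 h at 37 C/5% CO2, given compounds in DMSO, and incubated 18 h at 37 C. LiveBLAzer B/G FRET substrate was added for 2 h at room temperature, then fluorescence intensity read.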
# [17] = qHTS assay to test for compound auto fluorescence at 590 nm (red) in HEK293 cells (AID 720679)
# Method in brief: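 HEK293 cells (2,000/well, 10% dialyzed FBS) attached 4-5 hr, then dosed with compound or DMSO and incubated overnight at 37C, 5% CO2. Red fluorescence read at 540/590 nm, Rose Bengal sodium as reference fluorophore.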
# [18] = qHTS assay for small molecule disruptors of the mitochondrial membrane potential (AID 720635); also: potency is read from the fitted curve at half-maximal effect
# Method in brief: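 Mitochondrial membrane potential tracked with Mito-MPS dye, red aggregates (ex 540/em 590 nm) against green monomers (ex 490/em 535 nm). Compound treatment 1 hr at 37C, dye 30 min in HepG2.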
smiles,measurement,setting,value
O=C(NC(=O)c1cc(F)c(F)cc1Cl)Nc1cc(F)ccc1N1CCC(C(=O)O)CC1,Potency,[1],inactive
same,Potency,[2],inactive
same,Potency,[3],inactive
same,Potency,[4],inactive
same,outcome,[5],inactive
same,outcome,[6],inactive
same,outcome,[7],inactive
same,outcome,[8],inactive
same,outcome,[9],inactive
same,outcome,[10],inactive
same,outcome,[11],inactive
same,outcome,[12],inactive
same,outcome,[13],inactive
same,outcome,[14],inactive
same,outcome,[15],inactive
same,Potency,[16],inactive
ClCc1ccccc1Cl,Potency,[1],inactive
same,Potency,[2],inactive
same,Potency,[3],inactive
same,Potency,[4],inactive
same,outcome,[5],inactive
same,outcome,[6],inactive
same,outcome,[7],inactive
same,outcome,[17],inactive
same,outcome,[8],inactive
same,outcome,[9],inactive
same,outcome,[10],inactive
same,outcome,[11],inactive
same,outcome,[13],inactive
same,outcome,[14],inactive
same,outcome,[15],inactive
same,Potency,[16],inactive
C[Si](Cn1cncn1)(c1ccc(F)cc1)c1ccc(F)cc1,Potency,[1],inactive
same,Potency,[3],inactive
same,Potency,[4],31.6 µM (active)
same,Potency,[18],56.3 µM (active) and 27.3 µM (active)
same,outcome,[5],inactive
same,outcome,[6],inactive
same,outcome,[7],inactive
same,outcome,[17],inactive
same,outcome,[8],inactive
same,outcome,[9],inactive
same,outcome,[10],inactive
same,outcome,[11],inactive
same,outcome,[12],inactive
same,outcome,[13],inactive
same,outcome,[14],inactive
same,outcome,[15],inactive
CCCCCCCCCCCCN=C(N)N,activation,[1],-6.24% [at 3.63 µM]
same,"activity change, negative = cytotoxicity",[2],-15.7% [at 3.63 µM]
same,"activity, negative = cytotoxicity",[3],-6.8% [at 3.63 µM]
same,"fluorescence, relative to Rose Bengal",[5],0.188% [at 3.72 µM]
same,"fluorescence, % of fluorescein control",[6],-0.0052% [at 3.72 µM]
same,"fluorescence, % of triamterene",[7],-0.0427% [at 3.72 µM]
same,"fluorescence, % of fluorescein",[8],0.14% [at 3.72 µM]
same,"fluorescence, % of fluorescent control",[9],-0.0835% [at 3.72 µM]
same,activity change,[10],0.0011% [at 3.72 µM]
same,"fluorescence, % of fluorescent control",[11],0.145% [at 3.72 µM]
same,"fluorescence, % of Rose Bengal",[12],0.0947% [at 3.72 µM]
same,"fluorescence, % of fluorescent control",[13],-0.0023% [at 3.72 µM]
same,"fluorescence, % of fluorescein control",[14],-0.0679% [at 3.72 µM]
same,"fluorescence, % of fluorescent control",[15],0.0214% [at 3.72 µM]
same,activation,[16],-0.603% [at 3.1 µM]

# From PubChem BioAssay (Tox21)
